Results: article PMC12136788
Whole data set: some 5,800 sequences, median “enrichment r” near 0.68, cut for the highest 2% near 11. These entries were drawn from the full list.

T1: UNK ZnF1-6 (called full-length) (human, UniProt Q9C0B0 30-357)
T1 sequence: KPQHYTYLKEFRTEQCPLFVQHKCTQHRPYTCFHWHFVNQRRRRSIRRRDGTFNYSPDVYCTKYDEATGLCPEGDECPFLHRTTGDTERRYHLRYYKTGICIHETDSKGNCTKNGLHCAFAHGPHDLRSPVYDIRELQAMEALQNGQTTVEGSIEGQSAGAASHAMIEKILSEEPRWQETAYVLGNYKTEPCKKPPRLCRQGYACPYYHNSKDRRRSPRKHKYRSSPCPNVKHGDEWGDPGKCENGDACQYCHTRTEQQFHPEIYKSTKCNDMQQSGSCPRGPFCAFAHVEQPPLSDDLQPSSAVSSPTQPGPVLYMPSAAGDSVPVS

B1: chr8:23842656:23842757:-|3pUTR|ENSG00000159167|msi1|total|mutant (ssRNA)
RNA: GGGAGUUCUACAGUCCGACGAUCCCCCAAACUUAUGGACACUGCCUCCGCCUCUUGGAAAUCAGGCCGACCAUAUUCUAAGUCCGACUCUUCCCCUCCCUCCCACACUUCCCACCCCCAGGCAAGGCUGACUUCUCUGAAUCACAACAGAGGAUUGAGCAUCA
B2: ENSG00000070961:be:win_3851|3pUTR|ENSG00000070961|bound_else_gene|NA|bound_elsewhere_windowed (ssRNA)
RNA: GGGAGUUCUACAGUCCGACGAUCUUUUUGGGGGGUGGGAGAAAUGAACUGACAGAUAAACAGUAACUCAGCGUAAGUGACCUGUGGAUCAUCAGUAGUACCCAAGCAUGGUCCUGAACAGUGUAUUAGCAGAGCUUUAGUUUACAACAGAGGAUUGAGCAUCA
B3: chr19:34227675:34227687:+|3pUTR|ENSG00000257103|msi1_unk|FALSE|overlapping (ssRNA)
RNA: GGGAGUUCUACAGUCCGACGAUCUUAAAACAUGAGCAUUAAAUAUAUUUGGAAUAGCAGAAGGUUAAGUAAUUUCUUAUGUAUAGUUAAACUAAAGCAGUACUUCAGUGGGACUUAACAAGUAUUUUUUCAUCACUGAAAGGUCAACAGAGGAUUGAGCAUCA
B4: chr19:51415897:51416167:-|CDS|ENSG00000142512|control|control|control (ssRNA)
RNA: GGGAGUUCUACAGUCCGACGAUCGCCACACUGAGCUGGGUCCUGCAGAACAGAGUCCUCUCCUCGUCCCAUCCCUGGGGCCCUAGACCCCUGGGGCUGGAGCUGCCCGGGGUGAAGGCUGGGGAUUCAGGGCGCUACACCUGCCAACAGAGGAUUGAGCAUCA
B5: chr1:180199467:180199568:+|3pUTR|ENSG00000116260|msi1|FALSE|unique (ssRNA)
RNA: GGGAGUUCUACAGUCCGACGAUCCACAGGAACAAUUUCCUCAAGGAGACAGUGGCAUGGAGCUUUGAAAGACGAGUAGGUGUUAGCAAGGAAAUAAGGAGGAACGGGGGUUACGGGCAGAGGAGAAAGCACAUGCCAAGUCAGCAACAGAGGAUUGAGCAUCA
B6: chr15:55376998:55377117:-|CDS|ENSG00000260916|unk|total|mutant (ssRNA)
RNA: GGGAGUUCUACAGUCCGACGAUCUAUCUAUAUUGGAACUGCCAGUGAUGAUUCUGAUAUUGUUACCCUUGAGCCACCUAAGUCCGAAGAAAUUGGAAAUCAAGAAGUUGUCAUUGUUGAAGAAGCACAGAGUUCAGAAGACUUCAACAGAGGAUUGAGCAUCA
B7: chr15:63774837:63774950:-|CDS|ENSG00000103657|unk|FALSE|unique (ssRNA)
RNA: GGGAGUUCUACAGUCCGACGAUCGUAACAACAUUUCUUAAAGGAGUCACUAUUCCUAAUUCUGGGGCAGACACUUUAGGUCGUAGAUUAGCUUCUGAGUUGCUGCUUGGUUUGGCAGCUCAACGAGGCUCAUUGCGAUAUCUUCAACAGAGGAUUGAGCAUCA
B8: chr12:68660398:68660499:+|3pUTR|ENSG00000127314|msi1|total|mutant (ssRNA)
RNA: GGGAGUUCUACAGUCCGACGAUCUUGAGGUGGCCAAAUGUAAACUAAAAGCCUUAAUUAAAGUGGUGCAAUUUUGUAUAACUCCGCAUCAGCCGUUCAAUAAAUUUGGAUUGCCAUGCAAGGGCUUGCAUUAUAAUUACUUGCCAACAGAGGAUUGAGCAUCA
B9: chr5:103029089:103029184:+|3pUTR|ENSG00000145730|msi1_unk|FALSE|overlapping (ssRNA)
RNA: GGGAGUUCUACAGUCCGACGAUCAACCAAGCUUUGAUUUAGAUUGAGUAAGAUUUACCCAGAAUGUCAGAUUCCUUUCCCUUUAGCACGUUUAAAGUUCUGUGUAUUUAAUUGUAAACUGUACUAGUCUGUGUGGGACUGUACCAACAGAGGAUUGAGCAUCA
B10: chr2:32415436:32415554:+|CDS|ENSG00000115760|unk|FALSE|unique (ssRNA)
RNA: GGGAGUUCUACAGUCCGACGAUCUGGGACUUUGGUUCAGUGCUUGAGGCUGCCAAAGUUUGCAGAGGAGGAGAAUCUUUGUAUAGACUCAAUAACUCCUUGUGCUGACGGAAUUCAUUUGUUGGUAGGACUGCGGACAUGCCCCAACAGAGGAUUGAGCAUCA
B11: chr1:43978039:43978149:+|3pUTR|ENSG00000117410|unk|total|mutant (ssRNA)
RNA: GGGAGUUCUACAGUCCGACGAUCGGCCGUGCCUCACUUUUAUUUAUUGCUGGUUUUCCUGGGACAGCUGGAGCUGUGUCCCUCCGCCUUUCAGAGGCUUGGUGUUCAGGGCCCUCCCUGCACUCCCCUCUUGCUGCGUGUUGACAACAGAGGAUUGAGCAUCA
B12: ENSG00000107863:be:win_5401|CDS|ENSG00000107863|bound_else_gene|NA|bound_elsewhere_windowed (ssRNA)
RNA: GGGAGUUCUACAGUCCGACGAUCAGACAUACACUAGGAGGGCACAGAGAUGCUACCGAAAUCAGCGUUUUGAAUUUUUGGAAAGUGCAUGAGCAGAGCGGGGAGAGAGAAUCUGAACUUUCAGCUGUAAACCGGUUAAAACCACAACAGAGGAUUGAGCAUCA
B13: ENSG00000156976:stop:overlap|stop_codon|ENSG00000156976|stop_codon|NA|stop_codon (ssRNA)
RNA: GGGAGUUCUACAGUCCGACGAUCCUUUGGUUAUAAAUUAUGAUCUACCUACCAAUCGUGAAAACUAUAUUCACAGGAGUCGAUAGCAGCAGUUGGUGACGAGAUGGCACUCAGAAACGGCGUUGACGUAAUUUAGGACGUGGACAACAGAGGAUUGAGCAUCA
B14: chr2:159967538:159967678:-|CDS|ENSG00000153246|control|control|control (ssRNA)
RNA: GGGAGUUCUACAGUCCGACGAUCUAGUGAAGAGUGUUCAGUUUCUAUGCCUAGUAUCUGUAAGCGAAAAAAGGUUUGGCUCAUAGAGAAAAAGAAAGAUACACCAAAACAACAUGGAACGUGUCCCAAAGGAUGGCUAUAUUUCAACAGAGGAUUGAGCAUCA

What follows are binders tested against T1, UNK ZnF1-6 (called full-length) (assay: nsRBNS (natural sequence RNA bind-n-seq); RBNS binding buffer (assumed for nsRBNS): 25 mM Tris pH 7.5, 150 mM KCl, 3 mM MgCl2, 0.01% Triton X-100, 500 ug/ml BSA, 20 U/ml SUPERase-In, 4 C; UNK is unkempt and MSI1 is Musashi-1; names of the RNAs are library labels; protein concentration not given here; high values mean tight binding).

| Binder | binding signal [enrichment R] |
| --- | --- |
| B1 | 1.07 |
| B2 | 1.18 |
| B3 | 1.37 |
| B4 | 0.641 |
| B5 | 1.51 |
| B6 | 0.258 |
| B7 | 0.542 |
| B8 | 0.352 |
| B9 | 1.16 |
| B10 | 0.624 |
| B11 | 0.779 |
| B12 | 0.693 |
| B13 | 0.52 |
| B14 | 0.378 |
